# Measured values from PubChem BioAssay (NCI).
# The panel holds about 83,000 compounds, 20% with a hit somewhere; the sample as a whole holds those more often.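 The test compound was applied at a single concentration to cells in 96-well plates for 48 hours, and percent growth was recorded.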 A number with no mark means an inactive call. The source made the active and inactive calls. The calls were made as follows: active = growth percent below 10; inactive = the rest.
# Tests used:
# Test in all cases: NCI-60 one-dose screen, 48 h (100 = growth as untreated, 0 = no growth, -100 = all killed)
# Details in all cases: 10 µM unless noted
# DU-145 prostate = tested on: DU-145 prostate
# K-562 leukemia = tested on: K-562 leukemia
# MALME-3M melanoma = tested on: MALME-3M melanoma
# MDA-MB-231 breast = tested on: MDA-MB-231 breast
# RXF 393 renal = tested on: RXF 393 renal
# SF-268 CNS = tested on: SF-268 CNS
# SF-295 CNS = tested on: SF-295 CNS
# SF-539 CNS = tested on: SF-539 CNS
# UACC-257 melanoma = tested on: UACC-257 melanoma
# M14 melanoma = tested on: M14 melanoma
# HCT-15 colon = tested on: HCT-15 colon
# HT29 colon = tested on: HT29 colon
# SNB-75 CNS = tested on: SNB-75 CNS
# SNB-19 CNS = tested on: SNB-19 CNS
# U251 CNS = tested on: U251 CNS
# SK-MEL-5 melanoma = tested on: SK-MEL-5 melanoma
# UACC-62 melanoma = tested on: UACC-62 melanoma
# LOX IMVI melanoma = tested on: LOX IMVI melanoma
# SK-MEL-28 melanoma = tested on: SK-MEL-28 melanoma
# PC-3 prostate = tested on: PC-3 prostate
Compound,growth (DU-145 prostate),growth (K-562 leukemia),growth (MALME-3M melanoma),growth (MDA-MB-231 breast),growth (RXF 393 renal),growth (SF-268 CNS),growth (SF-295 CNS),growth (SF-539 CNS),growth (UACC-257 melanoma),growth (M14 melanoma),growth (HCT-15 colon),growth (HT29 colon),growth (SNB-75 CNS),growth (SNB-19 CNS),growth (U251 CNS),growth (SK-MEL-5 melanoma),growth (UACC-62 melanoma),growth (LOX IMVI melanoma),growth (SK-MEL-28 melanoma),growth (PC-3 prostate) [%]
Cc1nn(-c2ccccc2)c(N2CCOCC2)c1-c1nc2ccc([N+](=O)[O-])cc2[nH]1,98.4%,88.4%,105%,109%,113%,89.7%,99.8%,109%,106%,108%,91.5%,113%,95.7%,103%,102%,95.7%,83.4%,92.1%,102%,–
O=C(CCN1CCCCC1)c1ccc(Cl)cc1,106%,118%,105%,104%,113%,104%,94.2%,99.9%,108%,107%,98.5%,104%,89.1%,103%,107%,97.6%,103%,91.3%,108%,–
O=C(NCc1ccccc1)C(Cl)Cl,110%,108%,101%,102%,107%,99.7%,95.7%,97.4%,102%,101%,98.2%,99.2%,102%,–,99.4%,101%,93.1%,101%,–,101
COc1cc(C)cc2oc3oc(=O)c(-c4nc5ccccc5s4)cc3c(=O)c12,98.8%,99.8%,94%,95.1%,77.5%,96.6%,98.9%,83.7%,109%,99%,102%,103%,79.3%,92.9%,93.4%,99.5%,67.7%,94.1%,93.2%,–
O=C(O)c1cn(C2CC2)c2cc(N3CCN(Cc4c(O)ccc5ccccc45)CC3)c(F)cc2c1=O,3.75% (active),58.4%,10.9%,43.6%,-29.2% (active),47.1%,39.3%,-17.7% (active),35.1%,47.6%,5.61% (active),-46.7% (active),-20.8% (active),83.1%,37.5%,58.4%,38.8%,37.1%,27.8%,–
C=C(C)[C@@H]1CC[C@]2(C(=O)N3CCN(C)CC3)CC[C@]3(C)[C@H](CC[C@@H]4[C@@]5(C)C/C(=C/c6ccncc6)[C@H](O)C(C)(C)[C@@H]5CC[C@]43C)[C@@H]12,-12.4% [100 µM] (active),-13.4% [100 µM] (active),-55.1% [100 µM] (active),-48.5% [100 µM] (active),-88.5% [100 µM] (active),4.1% [100 µM] (active),-53.6% [100 µM] (active),-72% [100 µM] (active),-31.2% [100 µM] (active),-13.6% [100 µM] (active),-28.6% [100 µM] (active),-65.8% [100 µM] (active),4.76% [100 µM] (active),14.4% [100 µM],-70.5% [100 µM] (active),-82.4% [100 µM] (active),-56% [100 µM] (active),-77.3% [100 µM] (active),-54.3% [100 µM] (active),–
O=C(CSc1nc2ccc([N+](=O)[O-])cc2[nH]1)Nc1cccc(Cl)c1,36.3%,16.4%,2.51% (active),41.1%,44.5%,24.3%,21.7%,45.2%,15%,29.4%,23.3%,21.1%,23.9%,17.6%,13.6%,0.349% (active),8.24% (active),27.7%,28.9%,–
Fc1cc2[nH]ncc2c2c3c(c(-c4cn[nH]c4)nc12)CCCC3,7.37% (active),15.4%,-14.8% (active),3.56% (active),-56% (active),3.1% (active),9.21% (active),-30.7% (active),-22.2% (active),1.03% (active),4.51% (active),11%,3.38% (active),8.75% (active),-1.45% (active),-69.4% (active),-48% (active),0.769% (active),2.87% (active),–
C=CCCCCOc1ccccc1-c1cnc(OCCCCC=C)n1C,92.6%,30.5%,62.8%,66.5%,90.5%,79.6%,70.1%,81%,66.6%,72.6%,52.2%,18.1%,81.9%,91.1%,68.6%,83.7%,55.7%,69.1%,73.4%,–
Cc1ccc(-c2cc(-c3ccc(C)cc3)nc(NCCNc3ccnc4cc(Cl)ccc34)n2)cc1,-26.4% (active),-14.4% (active),-81.4% (active),-89.1% (active),-70.4% (active),-21.9% (active),-76.3% (active),-80.6% (active),-60.9% (active),-88.8% (active),-84.9% (active),-36% (active),-30.2% (active),16.8%,-84.4% (active),-93.1% (active),-79.9% (active),-92.3% (active),-83.6% (active),–
COc1ccc(-c2cc(-c3ccccc3)nc(NCCNc3ccnc4cc(Cl)ccc34)n2)cc1,-73.8% (active),-47.1% (active),-77.1% (active),-89.8% (active),-87% (active),-40.1% (active),-75.4% (active),-81.7% (active),-78.8% (active),-78.7% (active),-81% (active),-48.8% (active),-68.3% (active),-83.7% (active),-84.3% (active),-97.6% (active),-89.9% (active),-79% (active),-92.8% (active),–
O=C1CC(C(F)(F)F)Cc2nc3ccc(Br)cc3cc21 (stereo unspecified),102%,79.1%,84.1%,82.4%,91.1%,88.4%,90.2%,93.9%,106%,90.7%,89.9%,98.2%,78.5%,–,92.2%,92.6%,81.1%,91.1%,–,82
O=c1[nH]c(CN2CCN(c3cccc(Cl)c3)CC2)nc2cc(Cl)ccc12,101%,97.9%,108%,104%,90.3%,99.3%,100%,94.2%,59.9%,89.1%,94.4%,106%,80.5%,91.3%,94.6%,99.4%,93.8%,92.5%,102%,–
Cc1cnc(N)nc1OCC(C)(C)CNC(=O)c1cccc(-c2ccc(S(=O)(=O)Nc3ccc4c(c3)N(C(=O)C3CC3)CCC4)cc2)c1,77.4%,34.3%,80.7%,68.1%,74.6%,67.5%,55.3%,75.2%,46.6%,96.4%,67.6%,42.1%,48.1%,–,59.4%,-36.1% (active),47.8%,76.6%,–,51.8
N#Cc1ccc(-c2ccc(COc3ccc(CC4SC(=O)NC4=O)cc3)cc2)cc1 (stereo unspecified),92.6%,28.3%,59.5%,71.2%,97.5%,63.6%,50.3%,65.5%,84.9%,73.4%,63.6%,103%,67.8%,63.3%,63%,-18.3% (active),51.4%,48.5%,79%,–
COc1ccc(CC(C#N)c2ccc(Cl)cc2)cc1 (stereo unspecified),77.3%,41.6%,89.3%,79.7%,92.1%,78%,78.9%,85.1%,91.7%,73.3%,60.6%,55.3%,75.9%,82.1%,77.6%,76.8%,69.6%,79.3%,91.5%,–
